Measured values: PubChem BioAssay AID504332 (National Center for Advancing Translational Sciences (NCATS), 2011)
Screen size: about 350,000 compounds; about 31,000 (8.9%) were called active. Not shown: some 15% with an inconclusive outcome. The call rests on the fitted dose curve; in most records, active means well fitted inhibition curve with a large enough effect; inconclusive means small, poorly fitted or top-dose-only effect; inactive means no such curve, though single readings can be large or run the other way. The sample as a whole holds a higher share of actives than the screen did.
Further: nearly all actives have a fitted effect of over 75% in size.
On the % scale 0 is the no-effect control and ±100 the full control effect; potency means the concentration at half of the fitted maximal effect.

These compounds were tested against Histone-lysine N-methyltransferase EHMT2 (Homo sapiens) (UniProt Q96KQ7) (assay: qHTS Assay for Inhibitors of Histone Lysine Methyltransferase G9a). Settings: G9a H3K9 monomethylation, AlphaScreen, 2 h; series mostly up to 59 µM; activity, negative = inhibition: at the top concentration.
Chain of Histone-lysine N-methyltransferase EHMT2 (Homo sapiens) (Q96KQ7 913-1193 limits assumed): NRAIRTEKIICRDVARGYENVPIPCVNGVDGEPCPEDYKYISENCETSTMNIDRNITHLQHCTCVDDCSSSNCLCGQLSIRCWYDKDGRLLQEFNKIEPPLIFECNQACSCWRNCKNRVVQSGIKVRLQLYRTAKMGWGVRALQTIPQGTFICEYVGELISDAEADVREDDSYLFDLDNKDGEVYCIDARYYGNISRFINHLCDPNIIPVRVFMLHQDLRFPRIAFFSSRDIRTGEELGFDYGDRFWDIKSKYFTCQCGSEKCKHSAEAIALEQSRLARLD
Method in brief: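 Enzyme 20 nM + cpd, 15 min RT; add b-H3K9 pep 500 nM / SAM 20 uM; 2 h RT; anti-H3K9me1 Ab 0.5 ug/mL + SA donor / anti-rabbit acceptor beads 20 ug/mL each, 10 min; AlphaScreen read.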
With `Cn1c(SCC(=O)N2CCCC2)nnc1-c1ccc2c(c1)OCO2` the “activity, negative = inhibition” value was -0.309% [at 102 µM] (inactive).
`CCn1c(SCC(=O)Nc2sc(C)c(C)c2C#N)nnc1C1CC1` was tested, and the “activity, negative = inhibition” value was 9.74% (inactive).
In the case of `Cc1ccc(O)c(/C=N/NC(=O)COc2ccc3c(C)cc(=O)oc3c2)c1`, the “activity, negative = inhibition” value is reported as 14% [at 102 µM] (inactive).
For `O=C(CCc1ccccc1)NCc1ccc2c(c1)CCN2C(=O)c1ccccc1`, the “activity, negative = inhibition” value was 2.34% (inactive).
For `O=C(NC(=S)Nc1ccc(S(=O)(=O)N2CCOCC2)cc1)c1ccccc1[N+](=O)[O-]`, the Potency was 39.8 µM (active).
With `COCCNc1cc(-c2ccccc2)nc2cc(-c3cccc(F)c3)nn12` the “activity, negative = inhibition” value was 120% [at 102 µM] (inactive).
With `O=C(CSc1nc2[nH]ncc2c(=O)n1-c1ccccc1)N1CCCc2ccccc21` the Potency was 8.91 µM (active).
`CC1CCCN(CCOCCOc2ccccc2-c2ccccc2)C1` (configuration not stated) was tested, and the Potency was 10 µM (active).
With `O=S(=O)(c1ccc(F)cc1)N1CCN(Cc2ccccc2C(F)(F)F)CC1` the Potency was 10 µM (active).
`Cc1ccc2nc(NC(=O)C3CCN(S(=O)(=O)c4ccc5c(c4)oc(=O)n5C)CC3)sc2c1` was tested, and the “activity, negative = inhibition” value was -16.1% [at 102 µM] (inactive).
`COc1cc(NC(=O)Cn2nc(-c3ccc(C)c(C)c3)ccc2=O)cc(OC)c1` was tested, and the “activity, negative = inhibition” value was 2.48% (inactive).
With `COc1ccccc1NC(=O)Cn1cnc2ccc(S(=O)(=O)N3CCC(C)CC3)cc2c1=O` the “activity, negative = inhibition” value was -0.173% (inactive).
With `CCOc1ccccc1OCC(=O)Nc1ccccc1C(=O)NC1CC1` the activity, negative = inhibition was -41.6% [at 102 µM] (inactive).
In the case of `CCOCCCNCc1ccc(OCc2ccc(F)cc2)c(OC)c1`, the Potency is reported as 7.08 µM (active).
`CCc1ccc(-n2nnc(-c3nc(-c4ccccc4)no3)c2C)cc1` was tested, and the “activity, negative = inhibition” value was 6.71% (inactive).
In the case of `CCOC(=O)c1c(C)n(S(=O)(=O)c2ccc(C)cc2C)c2ccc(NS(=O)(=O)c3ccc(C)cc3C)cc12`, the “activity, negative = inhibition” value is reported as -48.6% (inactive).
`CCc1nc(-c2cc(S(=O)(=O)N3CCN(c4ccc(OC)cc4)CC3)ccc2OC)no1` was tested, and the Potency was 0.631 µM (active).
For `COc1ccc(CNC(=O)c2cc3c(=O)[nH]c4ccccc4c3s2)cc1`, the “activity, negative = inhibition” value was 10.3% (inactive).
For `O=C(CSc1ccccc1)Nc1cccc(S(=O)(=O)N2CCCCC2)c1`, the “activity, negative = inhibition” value was 14.6% [at 12.7 µM] (inactive).
`COc1ccc(Cc2nc3ccc(C(=O)NCc4ccc(OC)cc4OC)cc3o2)cc1` was tested, and the “activity, negative = inhibition” value was 3.04% (inactive).
For `COc1cc(C(=O)Nc2ncccc2C)ccc1OCC(=O)N1CCOCC1`, the “activity, negative = inhibition” value was 19.4% (inactive).
`O=C(CCN1c2ccccc2Sc2ccccc21)Nc1ccccc1` was tested, and the Potency was 50.1 µM (active).
In the case of `CCc1nn(CC(=O)N2CCN(c3cccc(C(F)(F)F)c3)CC2)c(=O)c2cc3occc3n12`, the “activity, negative = inhibition” value is reported as 2.68% (inactive).
`O=C(c1ccc(CN2CCOCC2)cc1)N1CCN(c2ccccc2F)CC1` was tested, and the “activity, negative = inhibition” value was 15.9% (inactive).
`CNC(=O)C(=O)N/N=C/c1ccccn1` was tested, and the activity, negative = inhibition was -131% [at 12.7 µM] (inactive).
`Cc1cccc(N=C2SC(C)CN2C(=O)CN2C(=O)NC3(CCCC3)C2=O)c1` (configuration not stated) was tested, and the “activity, negative = inhibition” value was -1.2% [at 0.501 µM] (inactive).
With `CCC1=Nc2cc(C(=O)NCCCOC(C)C)ccc2Sc2ccc(C)cc21` the “activity, negative = inhibition” value was 1.84% (inactive).
With `CSCCC(NC(=O)c1ccccc1)C(=O)N1CCN(Cc2ccc(Cl)cc2)CC1` (configuration not stated) the “activity, negative = inhibition” value was 10.6% [at 0.501 µM] (inactive).
With `CCOc1ccccc1NC(=S)N1CCN(c2cccc(C)c2C)CC1` the “activity, negative = inhibition” value was 16.7% [at 102 µM] (inactive).
With `COc1cc(NC(=O)Nc2ccc(C)cc2)cc([N+](=O)[O-])c1` the “activity, negative = inhibition” value was 9.42% [at 2.33 µM] (inactive).
For `COc1ccc(NC(=O)CN(C)C(=O)c2ccc(NC3CC3)c([N+](=O)[O-])c2)cc1`, the “activity, negative = inhibition” value was -3.73% [at 2.33 µM] (inactive).
`O=C(CC1CCCCC1)NCc1ccccc1` was tested, and the activity, negative = inhibition was 20.6% [at 102 µM] (inactive).
`O=C(c1ccccc1F)N1CCC(c2nc3c(nnn3Cc3cccc(F)c3)c(=O)[nH]2)CC1` was tested, and the Potency was 1 µM (active).
`COc1ccc(S(=O)(=O)NC(C)C(=O)N2CCCCCC2)cc1` (configuration not stated) was tested, and the activity, negative = inhibition was 14.2% [at 102 µM] (inactive).
`CN(C)CCn1c2c(c(SCC(=O)NCc3ccccc3)nc1=O)CCC2` was tested, and the activity, negative = inhibition was -1.82% [at 102 µM] (inactive).
In the case of `COc1ccc(N2CCN(S(=O)(=O)CCNC(=O)C34CC5CC(CC(C5)C3)C4)CC2)cc1`, the Potency is reported as 44.7 µM (active).
In the case of `O=C1CCCc2cc(S(=O)(=O)N3CCCC(C(=O)NCc4ccccc4)C3)ccc2N1` (configuration not stated), the “activity, negative = inhibition” value is reported as -9.07% (inactive).
For `CC(=O)N1CCN(C(=O)c2cc(-c3ccc(C)o3)nc3ccccc23)CC1`, the activity, negative = inhibition was -3.86% [at 0.501 µM] (inactive).
In the case of `Cc1cc(C)cc(OCC(=O)Nc2nc(-c3ccc(F)cc3)ns2)c1`, the “activity, negative = inhibition” value is reported as -6.17% (inactive).
For `COc1cc(C(C)=O)ccc1OC(C)C(=O)Nc1ccc(S(=O)(=O)N2CCCC2)cc1` (configuration not stated), the “activity, negative = inhibition” value was 9.79% [at 12.7 µM] (inactive).
With `Cc1ccc(-c2nn(-c3ccccc3)cc2C(=O)NC2CCC(O)CC2)cc1` (configuration not stated) the activity, negative = inhibition was 9.53% [at 2.33 µM] (inactive).
With `Cc1cc(NC(=O)c2cccc(Cl)c2)ccc1-c1cc2ccccc2oc1=O` the “activity, negative = inhibition” value was -4.3% (inactive).
In the case of `COc1ccc(NC(=O)c2cnc(Nc3ccc(C)c(Cl)c3)c3ccccc23)cc1OC`, the “activity, negative = inhibition” value is reported as 3.97% (inactive).
For `N#Cc1cccc(CN2CCC(=O)N(CCO)CC2)c1`, the “activity, negative = inhibition” value was -5.64% [at 102 µM] (inactive).
With `N#Cc1nc(-c2cccc3ccccc23)oc1N` the activity, negative = inhibition was 2.47% [at 2.33 µM] (inactive).
In the case of `COc1cc(/C=C2\C(=N)N3N=C(CC(=O)N4CCOCC4)SC3=NC2=O)cc(OC)c1OC`, the activity, negative = inhibition is reported as 78.5% [at 102 µM] (inactive).
With `Cc1ccc(C(=O)N/C(=C\c2cn(C)c3ccccc23)C(=O)N2CCN(C)CC2)cc1` the Potency was 79.4 µM (active).
In the case of `COc1ccc(S(=O)(=O)N2CCC(C(=O)N3CCc4ccccc4C3)CC2)cc1OC`, the “activity, negative = inhibition” value is reported as -13.7% (inactive).
`CCn1c(CN2CCC(C)CC2)nc2cc(NC(=O)c3ccccc3[N+](=O)[O-])ccc21` was tested, and the “activity, negative = inhibition” value was -21.2% (inactive).
For `COc1cc(OC)nc(N/N=C(\c2ccccc2)c2ccncc2)n1`, the Potency was 12.6 µM (active).
`O=C(CNS(=O)(=O)c1ccc2c(c1)OCCCO2)N1CCN(c2ccc(F)cc2)CC1` was tested, and the “activity, negative = inhibition” value was 24.8% [at 12.7 µM] (inactive).
For `Cc1nn2c(=O)cc(COC(=O)c3cccc(NC(=O)COc4ccccc4Cl)c3)nc2s1`, the “activity, negative = inhibition” value was 16.4% (inactive).
`O=C(CCNC(=O)c1ccccc1Cl)NCc1ccco1` was tested, and the “activity, negative = inhibition” value was 4% [at 12.7 µM] (inactive).
For `Cc1cc(=O)n2nc(N3CCCC(C(=O)NCCC4=CCCCC4)C3)sc2n1` (configuration not stated), the “activity, negative = inhibition” value was 4.22% [at 12.7 µM] (inactive).
`CCn1c2ccccc2c2cc(NC(=S)N3CCOCC3)ccc21` was tested, and the activity, negative = inhibition was 7.32% [at 12.7 µM] (inactive).
For `Cc1csc(SCC(=O)Nc2sccc2C#N)n1`, the “activity, negative = inhibition” value was 2.21% [at 102 µM] (inactive).
In the case of `O=C(NCC(c1ccc2c(c1)OCO2)N1CCN(c2ccccc2)CC1)C(=O)Nc1ccccc1F` (configuration not stated), the “activity, negative = inhibition” value is reported as -25.1% (inactive).
With `O=C(O)COc1nsnc1N1CCOCC1` the “activity, negative = inhibition” value was 20.7% [at 102 µM] (inactive).
In the case of `CCOC(=O)Cc1csc(NC(=O)Nc2ccccc2)n1`, the “activity, negative = inhibition” value is reported as 6.91% (inactive).
`O=C1CCCC2=C1C(c1ccccc1)n1c(s/c(=C/c3cccc(F)c3)c1=O)=N2` (configuration not stated) was tested, and the Potency was 10 µM (active).
With `CCSc1nnc2c(n1)OC(c1ccc(OCC(=O)O)cc1)Nc1ccccc1-2` (configuration not stated) the “activity, negative = inhibition” value was -45.6% (inactive).
With `COC(=O)Cn1cc(/C=C/[N+](=O)[O-])c2ccccc21` the Potency was 39.8 µM (active).
